Measurements reported in PubChem BioAssay (Tox21).
Results filed as inconclusive are left out. The source made the active and inactive calls. Unless noted, calls come from the whole dose curve; as a rule, active = well fitted curve in the direction sought with a large enough effect in the repeat runs; inconclusive = weak or mixed curves; inactive = no such curve, though single readings can be large; an effect the other way counts as inactive or inconclusive.

Tests used:
[1] = target: Progesterone receptor (Homo sapiens) (UniProt P06401); assay: qHTS assay to identify small molecule agonists of the progesterone receptor (PR) signaling pathway (AID 1346784; calls by dose curve; note: nearly all actives have a fitted effect of over 30% in size); settings: PR-UAS-bla HEK293T, beta-lactamase FRET ratio, 16 h; series mostly up to 92.4 µM
Progesterone receptor (Homo sapiens), sequence (P06401 whole entry, looked up): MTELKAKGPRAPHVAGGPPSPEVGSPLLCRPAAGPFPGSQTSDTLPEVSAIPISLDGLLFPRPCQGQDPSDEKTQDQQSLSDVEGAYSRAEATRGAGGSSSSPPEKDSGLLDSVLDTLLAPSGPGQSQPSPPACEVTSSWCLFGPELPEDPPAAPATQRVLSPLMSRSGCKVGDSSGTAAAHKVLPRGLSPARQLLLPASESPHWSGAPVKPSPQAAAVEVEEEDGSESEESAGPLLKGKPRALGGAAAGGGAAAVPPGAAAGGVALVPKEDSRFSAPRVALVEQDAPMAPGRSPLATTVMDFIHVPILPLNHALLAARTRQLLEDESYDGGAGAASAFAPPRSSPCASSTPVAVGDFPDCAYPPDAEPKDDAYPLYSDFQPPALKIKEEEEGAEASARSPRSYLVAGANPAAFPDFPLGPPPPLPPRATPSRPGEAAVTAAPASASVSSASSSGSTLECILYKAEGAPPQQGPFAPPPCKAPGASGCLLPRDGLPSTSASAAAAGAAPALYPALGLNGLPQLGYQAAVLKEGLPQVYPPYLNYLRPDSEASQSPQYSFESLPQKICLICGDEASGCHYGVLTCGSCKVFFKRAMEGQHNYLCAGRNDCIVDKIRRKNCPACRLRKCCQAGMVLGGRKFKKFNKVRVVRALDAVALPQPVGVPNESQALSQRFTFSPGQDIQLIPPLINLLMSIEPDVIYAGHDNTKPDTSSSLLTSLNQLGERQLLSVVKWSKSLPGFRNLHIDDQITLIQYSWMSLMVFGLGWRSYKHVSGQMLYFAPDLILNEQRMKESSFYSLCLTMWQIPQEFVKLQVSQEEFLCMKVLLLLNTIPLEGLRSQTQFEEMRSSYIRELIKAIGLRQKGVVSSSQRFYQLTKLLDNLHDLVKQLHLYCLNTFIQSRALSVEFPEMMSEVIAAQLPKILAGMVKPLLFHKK
Summary of the method: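 Cells (PR-UAS-bla HEK 293T, GripTite) were plated in assay medium containing 2% charcoal-stripped FBS and incubated 6 hr. Test compounds in DMSO were added for 16 hr at 37C. FRET substrate was then loaded for 2 hr at room temperature before fluorescence reading.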

[2] = qHTS assay to identify small molecule antagonists of the progesterone receptor (PR) signaling pathway - cell viability counter screen (AID 1346798); settings: PR-UAS-bla HEK293T viability, CellTiter-Glo luminescence, 16 h; series mostly up to 92.4 µM; note: nearly all actives have a fitted effect of over 50% in size
Summary of the method: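 Counter screen for cytotoxicity: viability of PR-UAS-bla HEK293T cells was measured with CellTiter-Glo luminescence following 16 hr compound exposure in the presence of R5020.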

[3] = qHTS assay to identify small molecule antagonists of the TGF-beta/Smad signaling pathway - cell viability counter screen (AID 1346824); settings: SBE-bla HEK293T viability, CellTiter-Glo luminescence; series mostly up to 76.8 µM; note: nearly all actives have a fitted effect of over 50% in size
Summary of the method: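 Cytotoxicity counter-screen run in the same wells as the beta-lactamase Smad reporter read: CellTiter-Glo luminescence after 30 min at room temperature. HEK 293T SBE-bla cells had 5 hr compound exposure at 37 C with TGF-beta1 (0.25 ng/mL stock).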

[4] = qHTS assay to identify small molecule agonists of the TGF-beta/Smad signaling pathway (AID 1346859; active = well fitted activation curve with a large enough effect in the signal ratio in the repeat runs, not every such curve was filed as active; the % refers to the signal ratio); settings: SBE-bla HEK293T, TGF-beta/Smad beta-lactamase reporter, 5 h; series mostly up to 76.8 µM
Summary of the method: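 Reporter line: HEK 293T with stably integrated SBE-controlled beta-lactamase. Compound exposure lasts 5 hr at 37 C and 5% CO2; substrate loading follows for 2 hr at room temperature, with emission read at 460 and 530 nm.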

[5] = target: Thyrotropin-releasing hormone receptor (Homo sapiens) (UniProt P34981); assay: qHTS assay to identify small molecule antagonists of the thyrotropin-releasing hormone receptor (TRHR) signaling pathway (AID 1346877; active = well fitted inhibition curve with a large enough effect in the repeat runs, not every such curve was filed as active); settings: TRHR-HEK293, TRH-induced calcium fluorescence, antagonist mode; series mostly up to 51.3 µM
Thyrotropin-releasing hormone receptor (Homo sapiens), sequence (P34981 whole entry, looked up): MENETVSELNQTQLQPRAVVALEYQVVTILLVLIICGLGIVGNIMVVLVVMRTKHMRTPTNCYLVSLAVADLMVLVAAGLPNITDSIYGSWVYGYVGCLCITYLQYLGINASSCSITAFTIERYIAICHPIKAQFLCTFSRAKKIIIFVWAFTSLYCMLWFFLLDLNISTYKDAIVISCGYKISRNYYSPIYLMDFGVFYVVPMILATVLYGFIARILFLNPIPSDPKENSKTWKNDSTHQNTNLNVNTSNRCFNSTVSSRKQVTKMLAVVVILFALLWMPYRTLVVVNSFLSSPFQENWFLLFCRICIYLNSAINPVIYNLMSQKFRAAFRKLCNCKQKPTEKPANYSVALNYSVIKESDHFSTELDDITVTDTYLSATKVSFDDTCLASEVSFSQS
Summary of the method: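 Intracellular calcium fluorescence, read kinetically every second over 3 min, reports TRH-evoked signalling in HEK293 cells carrying TRHR. Test compounds were added 5 min ahead of a 1 nM TRH challenge.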

[6] = target: Thyrotropin-releasing hormone receptor (Homo sapiens) (UniProt P34981); assay: qHTS assay to identify small molecule agonists of the thyrotropin-releasing hormone receptor (TRHR) signaling pathway (AID 1346891; calls by dose curve;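 note: HEK293 cells expressing TRHR with calcium dye readout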); settings: TRHR-HEK293 calcium fluorescence, agonist mode; series mostly up to 57.6 µM
Summary of the method: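 Cells: TRHR-Hek293, seeded and incubated 18 h. Dye loading: 2 h at 37 °C. Compound added from DMSO stock by pin tool. Read-out: kinetic calcium fluorescence over 3 min.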

[7] = Human pregnane X receptor (PXR) small molecule agonists, qHTS cell viability counter screen (AID 1346977); settings: PXR-Luc HepG2 viability, CellTiter-Fluor, 24 h; series mostly up to 92.4 µM; note: nearly all actives have a fitted effect of over 50% in size
Summary of the method: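 Cytotoxicity counter screen run in the same wells as the PXR luciferase assay, using PXR-Luc HepG2 cells in charcoal-stripped serum medium. Viability: CellTiter-Fluor fluorescence after 24hr compound treatment.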

[8] = Caspase-3/7 induction in HepG2 cells by small molecules, qHTS assay (AID 1346978); settings: HepG2 caspase-3/7 activation, Caspase-Glo luminescence, 17 h; series mostly up to 92.4 µM; note: nearly all actives have a fitted effect of over 15% in size
Summary of the method: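 Caspase-3/7 induction was measured by Caspase-Glo 3/7 luminescence (30 min, room temperature) after a 17 hr compound exposure of wild-type HepG2 cells seeded at 2,000 per well and pre-incubated 5 hr.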

[9] = Caspase-3/7 induction in CHO-K1 cells by small molecules, qHTS cell viability counter screen (AID 1346979); settings: CellTiter-Fluor fluorescence, 17 h; series mostly up to 92.4 µM; note: nearly all actives have a fitted effect of over 35% in size
Summary of the method: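 Cytotoxicity counter screen run in parallel with the caspase-3/7 assay: CHO-K1 cells, 16hr compound treatment at 37C, then CellTiter-Fluor for 1hr before fluorescence reading.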

[10] = Caspase-3/7 induction in CHO-K1 cells by small molecules, qHTS assay (AID 1346980); settings: CHO-K1 caspase-3/7 induction, Caspase-Glo luminescence, 17 h; series mostly up to 92.4 µM; note: nearly all actives have a fitted effect of over 15% in size
Summary of the method: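 Luminescent Caspase-Glo 3/7 read (30min, room temperature) quantified apoptosis induction. Cells were wild-type CHO-K1, treated with compound for 17hr at 37 C and 5% CO2.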

[11] = Caspase-3/7 induction in HepG2 cells by small molecules, qHTS cell viability counter screen (AID 1346981); settings: CellTiter-Fluor fluorescence, 17 h; series mostly up to 92.4 µM; note: nearly all actives have a fitted effect of over 30% in size
Summary of the method: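 HepG2, WT, 2,000 cells/well; 5 hr pre-incubation 37 C/5% CO2; compound pin-transferred from DMSO; 16 hr exposure; CellTiter-Fluor, 1 hr; fluorescence read.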

[12] = target: Nuclear receptor subfamily 1 group I member 2 (Homo sapiens) (UniProt O75469); assay: Human pregnane X receptor (PXR) small molecule agonists, qHTS assay (AID 1346982); settings: PXR-Luc HepG2, CYP3A4 luciferase reporter, 24 h; series mostly up to 92.4 µM; note: nearly all actives have a fitted effect of over 35% in size
Nuclear receptor subfamily 1 group I member 2 (Homo sapiens), sequence (O75469 whole entry, looked up): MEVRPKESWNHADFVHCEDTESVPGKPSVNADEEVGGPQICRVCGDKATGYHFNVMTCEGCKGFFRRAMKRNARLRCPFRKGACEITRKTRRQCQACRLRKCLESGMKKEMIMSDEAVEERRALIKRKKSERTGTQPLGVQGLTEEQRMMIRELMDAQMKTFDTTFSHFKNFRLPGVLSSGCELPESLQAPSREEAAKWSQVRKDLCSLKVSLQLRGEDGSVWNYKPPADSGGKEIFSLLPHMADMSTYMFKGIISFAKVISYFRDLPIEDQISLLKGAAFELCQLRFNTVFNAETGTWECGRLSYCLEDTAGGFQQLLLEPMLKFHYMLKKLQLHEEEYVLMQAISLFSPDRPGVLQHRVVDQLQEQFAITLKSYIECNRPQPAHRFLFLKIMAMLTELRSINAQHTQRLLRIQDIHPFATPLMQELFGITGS
Summary of the method: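 Luciferase signal from ONE-Glo (30 min, room temperature) measured activation of hPXR-driven CYP3A4 reporter expression in PXR-Luc HepG2 cells treated with compounds for 24 hr at 37 C.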

[13] = target: Acetylcholinesterase (Homo sapiens) (UniProt P22303); assay: Acetylcholinesterase (AChE) small molecule antagonists: colormetric cell-based qHTS assay (AID 1347395; calls by dose curve; note: nearly all actives have a fitted effect of over 30% in size); settings: SH-SY5Y cells AChE activity, colorimetric (Ellman); series mostly up to 115 µM
Acetylcholinesterase (Homo sapiens), sequence (P22303 whole entry, looked up): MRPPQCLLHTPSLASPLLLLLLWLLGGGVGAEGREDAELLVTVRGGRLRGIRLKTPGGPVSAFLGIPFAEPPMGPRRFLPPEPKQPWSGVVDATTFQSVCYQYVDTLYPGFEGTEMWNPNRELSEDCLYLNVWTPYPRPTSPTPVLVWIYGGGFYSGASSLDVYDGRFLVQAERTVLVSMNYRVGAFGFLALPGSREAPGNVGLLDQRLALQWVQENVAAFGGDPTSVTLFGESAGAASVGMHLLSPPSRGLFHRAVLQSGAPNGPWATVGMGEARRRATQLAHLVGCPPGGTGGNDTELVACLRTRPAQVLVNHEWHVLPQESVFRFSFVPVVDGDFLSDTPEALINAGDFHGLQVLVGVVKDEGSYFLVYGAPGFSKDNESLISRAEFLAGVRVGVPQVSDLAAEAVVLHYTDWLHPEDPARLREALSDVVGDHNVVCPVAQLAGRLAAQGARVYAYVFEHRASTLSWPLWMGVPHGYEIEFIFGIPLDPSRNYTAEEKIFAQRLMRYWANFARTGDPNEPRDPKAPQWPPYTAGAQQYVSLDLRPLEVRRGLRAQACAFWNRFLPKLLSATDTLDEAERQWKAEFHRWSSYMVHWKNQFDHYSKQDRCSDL
Summary of the method: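 Cells (SH-SY5Y, 2,000 per well) are seeded and left overnight at 37 C. Compound is added for 30 min, then DTNB and acetylthiocholine for a further 90 min at 37 C before absorbance-based thiocholine detection.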

[14] = target: Progesterone receptor (Homo sapiens) (UniProt P06401); assay: qHTS assay to identify small molecule antagonists of the progesterone receptor (PR) signaling pathway (AID 1346795; active = well fitted inhibition curve with a large enough effect in the signal ratio in the repeat runs, not every such curve was filed as active; the % refers to the signal ratio); settings: PR-UAS-bla HEK293T, beta-lactamase FRET ratio, 16 h; series mostly up to 92.4 µM
Summary of the method: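 Antagonist mode: compounds tested against 1 nM (final) promegestone stimulation in HEK293T cells expressing PR-UAS-bla reporter, 16 hr at 37C, 5% CO2; beta-lactamase activity detected via B/G FRET substrate after 2 hr at room temperature.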

[15] = qHTS assay to identify small molecule agonists of the TGF-beta/Smad signaling pathway - cell viability counter screen (AID 1346829); settings: SBE-bla HEK293T viability, CellTiter-Glo luminescence, 5 h; series mostly up to 76.8 µM; note: top concentration of the series differs between compounds; nearly all actives have a fitted effect of over 45% in size
Summary of the method: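 Tox21 qHTS format: SBE-bla HEK 293T cells treated with DMSO-dissolved compounds for 5 hr; CellTiter-Glo luminescence after 30 min at room temperature.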

[16] = target: Nuclear receptor subfamily 1 group I member 2 (Rattus norvegicus) (UniProt Q9R1A7); assay: Rat pregnane X receptor (rPXR) activation by small molecules, qHTS assay (AID 1346983); settings: rPXR luciferase reporter cells, One-Glo luminescence, 24 h; active compounds read high; note: nearly all actives have a fitted effect of over 20% in size
Nuclear receptor subfamily 1 group I member 2 (Rattus norvegicus), sequence (Q9R1A7 whole entry, looked up): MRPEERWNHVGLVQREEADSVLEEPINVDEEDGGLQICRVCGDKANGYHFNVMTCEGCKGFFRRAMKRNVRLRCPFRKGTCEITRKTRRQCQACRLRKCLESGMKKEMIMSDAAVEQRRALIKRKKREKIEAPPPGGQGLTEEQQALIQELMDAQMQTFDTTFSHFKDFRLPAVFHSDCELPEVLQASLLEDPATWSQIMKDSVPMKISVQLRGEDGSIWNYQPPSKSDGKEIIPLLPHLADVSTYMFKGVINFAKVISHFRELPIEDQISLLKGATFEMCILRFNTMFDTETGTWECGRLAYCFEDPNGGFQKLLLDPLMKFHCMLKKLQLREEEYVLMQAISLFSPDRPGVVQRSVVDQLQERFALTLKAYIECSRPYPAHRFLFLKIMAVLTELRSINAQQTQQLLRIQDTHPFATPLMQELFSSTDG
Summary of the method: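 Luminescent readout (One-Glo luciferase, 30 min room temperature) followed 24 hr compound treatment at 37 C of rPXR cells plated 2,000 per well and preincubated 5hr; qHTS format with compounds delivered in DMSO.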

[17] = target: Nuclear receptor subfamily 1 group I member 2 (Homo sapiens) (UniProt O75469); assay: CYP3A4 induction through human pregnane X receptor (PXR) by small molecules, qHTS assay (AID 1346984); settings: DPX-2 HepG2 PXR, CYP3A4-luciferin luminescence, 24 h; series mostly up to 46.1 µM; note: nearly all actives have a fitted effect of over 40% in size
Summary of the method: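 Luminescence readout: luciferase signal after One-Glo (30 min, room temperature), following 3 h at 37C with 3uM final Luciferin-IPA P450 substrate. Cells were DPX-2 (HepG2, PXR/CYP3A4-luc co-transfected) dosed for 24 h.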

[18] = target: Nuclear receptor subfamily 1 group I member 2 (Homo sapiens) (UniProt O75469); assay: Human pregnane X receptor (PXR) activation by small molecules, qHTS assay (AID 1346985); settings: DPX-2 HepG2 CYP3A4-luciferase, 24 h; series mostly up to 38.3 µM; note: nearly all actives have a fitted effect of over 40% in size
Summary of the method: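 DPX-2 cells (HepG2 co-transfected with a PXR response element and a CYP3A4-promoter luciferase construct) were seeded at 2,000 per well, rested 5 hr at 37C, then exposed to DMSO-dissolved compounds for 24 hr. Activation was read as luciferase luminescence.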

[19] = qHTS assay to identify small molecule agonists of the progesterone receptor (PR) signaling pathway - cell viability counter screen (AID 1346799; calls by dose curve; note: nearly all actives have a fitted effect of over 45% in size); settings: PR-UAS-bla HEK293T viability, CellTiter-Glo luminescence, 16 h; series mostly up to 92.4 µM
Summary of the method: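 Cells (PR-UAS-bla HEK293T) are plated at 3,000/well in 2% charcoal-stripped FBS medium, rested 6 hr, dosed and incubated 16 hr at 37C. CellTiter-Glo is then added and luminescence measured after 30 min at room temperature.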
% is set by controls: 0 for no effect and ±100 for the full control effect.

CCOP(=S)(OCC)Oc1ccc(Cl)cc1Cl
inactive: Potency [1] | Potency [2] | outcome [3] | outcome [4] | Potency [5] | outcome [6] | Potency [7] | outcome [8] | Potency [9] | outcome [10] | Potency [11] | Potency [12] | Potency [13]

COC(=O)[C@@H](N)CCCN/C(N)=N/[N+](=O)[O-]
inactive: Potency [1] | Potency [14] | outcome [3] | Potency [15] | outcome [4] | Potency [5] | outcome [6] | Potency [7] | outcome [8] | Potency [9] | Potency [11] | max activation [16] 0.511% | Potency [13]

COC[C@@H](NC(C)=O)C(=O)NCc1ccccc1
inactive: Potency [1] | Potency [2] | outcome [3] | Potency [15] | outcome [4] | Potency [7] | outcome [8] | Potency [9] | Potency [11] | Potency [12] | Potency [13]

Cc1ccc(S(=O)(=O)N[C@@H](CCCCN)C(=O)CCl)cc1
inactive: Potency [1] | Potency [2] | outcome [3] | Potency [15] | outcome [4] | Potency [5] | outcome [6] | Potency [7] | outcome [8] | outcome [10] | Potency [11] | Potency [12] | max activation [16] -2.32% | Potency [17] | Potency [18] | Potency [13]

CC(O)CCl (stereo not drawn)
inactive: Potency [1] | Potency [14] | Potency [2] | outcome [3] | Potency [15] | outcome [4] | Potency [7] | outcome [8] | Potency [9] | outcome [10] | Potency [11] | Potency [12] | Potency [13]

C=C1C[C@@H]2[C@H](CC[C@]3(C)C(=O)CC[C@@H]23)[C@@]2(C)C=CC(=O)C=C12
inactive: Potency [1] | Potency [2] | outcome [3] | Potency [15] | Potency [5] | outcome [6] | Potency [7] | outcome [8] | outcome [10] | Potency [11] | Potency [17] | Potency [13]

O=[N+]([O-])CCO
inactive: Potency [1] | Potency [2] | Potency [19] | outcome [3] | Potency [15] | outcome [4] | Potency [5] | outcome [6] | Potency [7] | outcome [8] | Potency [9] | outcome [10] | Potency [11] | Potency [12] | Potency [13]
